HCMV inh = human cytomegalovirus inhibition; HFF cells, HCMV-luciferase reporter, 72 h; active compounds read low; activity change, negative = inhibition, % at 57.5 µM; hit rate 4.5% among 410,000; in the data active = activity change below about -60%; inconclusive = no clear call, values can overlap the other calls; inactive = above about -39%
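Steps: HFFs plated, 16 h 37C; compounds added; HCMV-luciferase added to MOI 1 PFU/cell; 72 h 37C; OneGlo reagent, 5 min room temperature; luminescence read, normalized to controls.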
Marburg entry inh = blocks Marburg virus binding to or entry into cells; Marburg virus pseudotyped entry inhibition, cell reporter; Potency, µM (titrated, usually from 37.8 µM), for the others: top-dose activity change, negative = inhibition, hits mostly inhibitors; hit rate 1.8% among 300,000; AID 540276; calls by dose curve; tested in HEK293 cells; note: potency is the fitted concentration of half-maximal effect
LASV entry inh = blocks Lassa virus binding to or entry into cells; Lassa virus pseudotype entry inhibition, cell reporter; Potency, µM (top dose mostly 37.9 µM), for the others: at the top dose activity change, negative = inhibition, hits mostly inhibitors; hit rate 1.2% among 300,000; AID 540256; calls by dose curve; tested in HEK293 cells; note: potency is the fitted concentration of half-maximal effect; nearly all actives have a fitted effect of over 50% in size
VACV mCherry inh = vaccinia inhibition (mCherry reporter); Potency, µM (highest dose often 36.5 µM), for inactives: at the highest dose activity change, negative = inhibition, most hits filed as inhibitors; Vaccinia virus mCherry reporter infection, fluorescence; hit rate 0.63% among 310,000; calls by dose curve; tested in A549 cells; note: potency is the fitted concentration of half-maximal effect; nearly all actives have a fitted effect of over 35% in size
FMDV inh = foot and mouth disease virus antiviral activity; FMDV antiviral cell-based qHTS; Potency, µM (highest dose often 57.9 µM), for the others: at the highest dose activity change, negative = inhibition, most hits filed as inhibitors; hit rate 1.2% among 410,000; calls by dose curve; tested in HEK293T cells; note: read-out not given here; potency is the fitted concentration of half-maximal effect; nearly all actives have a fitted effect of over 45% in size
Vaccinia Venus = inhibitors of vaccinia virus (Venus reporter); Potency, µM (doses to about 36.5 µM), for inactives: at the highest dose activity change, negative = inhibition, hits mostly inhibitors; AID 720580; Vaccinia virus Venus reporter expression, fluorescence; hit rate 0.46% among 330,000; calls by dose curve; tested in A549 cells; note: potency is the fitted concentration of half-maximal effect; nearly all actives have a fitted effect of over 30% in size
Active calls of the source: *; i = inactive; ? = inconclusive; . = no result shown; [ ] = another dose, or the depositor's remark. Sampled rows, rich in hits. Any-hit rate of the full collection: about 6.5%. % is set by controls: 0 for no effect and ±100 for the full control effect.

SMILES | HCMV inh | Marburg entry inh | LASV entry inh | VACV mCherry inh | FMDV inh | Vaccinia Venus
CC(=O)Nc1ccc(S(=O)(=O)N(C)c2ccc(OCC(=O)NCCc3ccccc3F)cc2)cc1 | -61.6* | . | . | . | ? | .
CCOC(=O)c1c(-c2ccc(C)o2)csc1NC(=S)NC(=O)c1ccccc1Br | 43.0 | -18.4% | 25.8%[14.3 µM] | -5.3% | -5.8% | -22.0%
O=C(COc1ccc(/C=N/NC(=O)CSCc2ccc([N+](=O)[O-])cc2)cc1)NCc1ccco1 | 12.3 | 11.2µM* | ? | -1.9% | ? | -25.1%
CCC(C)n1c(SCc2c(F)cccc2Cl)nc2ccsc2c1=O (stereo unspecified) | ? | . | ? | -26.7%[7.34 µM] | 0.0% | -21.5%[7.34 µM]
CCOC(=O)c1sc2nc(CC(=O)OC)nc(NCc3ccc(Cl)cc3)c2c1C | -107.2* | -9.2% | -4.8% | . | -28.8% | .
CCN(CC)CCOC(=O)c1ccc(NC(=O)c2nn(-c3ccc(C)cc3)c(=O)c3c2c2ccccc2n3C)cc1 | -100.0* | ? | -5.7%[46.1 µM] | 5.62µM* | -11.1% | 5.01µM*
Cc1ccc(C(=O)NCCc2cccs2)cc1 | -61.0* | 1.83µM* | ? | . | -70.5% | .
Cc1ccccc1NC(=O)N[C@H]1CC[C@@]23CCCN2C(=O)CCC[C@H]3[C@H]1C | -7.4 | . | . | . | . | .
COc1cc(NS(=O)(=O)c2cc(Br)cc3c2N(C(=O)C2CC2)CC3)cc(OC)c1 | 30.8 | . | 3.55µM* | 17.8µM* | -91.7% | ?
COc1ccccc1-c1ccccc1C1=CC(=O)CC(C)(C)C1=O | -10.4 | . | . | ? | -25.5% | -12.2%
Cc1nn(C)c(C)c1S(=O)(=O)NC1CCCC1 | -16.2 | 7.6%[46.1 µM] | 9.4% | . | 3.5% | -13.5%
COc1ccc(CCNc2nc(C)nc3c2oc2ccccc23)cc1OC | -67.3* | 12.6µM* | 12.6µM* | . | 17.8µM* | ?
CCNC(=S)NCCC1=c2ccccc2=N/C1=C\c1c(O)n(C)c(=O)n(C)c1=O | 4.8 | . | . | . | 39.8µM* | .
Cc1ccc2c(c1)CC1(CN2C)C(=O)OC2(CCCCC2)OC1=O | 3.9 | -0.2% | 12.0% | -28.0% | -18.5% | ?
Cc1ccc(NC(=O)N2CCN(c3cc(-c4noc(C)n4)ccc3C)CC2)c(C)c1 | 8.4 | . | ? | 0.6% | -1.8% | -4.6%
CN1CC=C2C(C#N)=C(N)C(C#N)(C#N)[C@H](c3ccncc3)[C@H]2C1 | . | -2.5% | . | . | . | .
CN1C2CCC1CC(NC(=O)c1ccc(Cl)cc1)C2 (stereo unspecified) | 35.0 | -20.1%[46.1 µM] | ? | i[7.34 µM] | 7.9% | -0.8%[7.34 µM]
Cc1nc(C)c(C(=O)NCc2nc(-c3cccc(NC(=O)c4ccccn4)c3)oc2C)s1 | . | . | . | ? | -20.8% | -28.8%
COc1cc2onc(C3CCN(C(=O)C(C)(C)C)CC3)c2cc1OC | -11.0 | . | . | . | . | .
Cc1ccc(C2CC(=O)c3cnc(N4CCN(c5ccccc5)CC4)nc3C2)cc1 (stereo unspecified) | 22.7 | 4.7% | -13.0% | . | -2.7% | .
CCCOc1ccc(NC(=O)CC2C(=O)Nc3ccccc3N2CC(=O)N2CCCC2)cc1 (stereo unspecified) | -60.4* | . | . | . | -10.8% | .
CC(=O)NCCNC(=O)c1nnc2n1CCN(C(=O)C1CCCCC1)C2 | -17.0 | . | . | . | . | .
CCOc1ccc(Nc2nc(N)nc(CCl)n2)cc1 | -96.5* | ? | ? | ? | 13.4% | ?
Cc1nn(C)c(Oc2ccc(Cl)cc2)c1C(=O)Nc1ccc(F)cc1F | -60.4* | -20.5% | 1.3% | . | 0.0% | .
Cc1ccc(CNC(=O)c2csc3c2CCCCC3)cc1 | -28.9 | 2.2% | 10.7% | . | -9.2% | .
SMILES | HCMV inh | Marburg entry inh | LASV entry inh | VACV mCherry inh | FMDV inh | Vaccinia Venus
CC(=O)Nc1ccc2nc(NC(=O)c3ccc([N+](=O)[O-])o3)sc2c1 | -102.3* | ? | ? | ? | -16.3% | ?
Cc1cccc(C(=O)NC(=S)NNC(=O)COc2c(C)cccc2C)c1 | -4.0 | ? | 1.5% | -22.6% | -21.1% | ?
COc1ccc([C@H]2C[C@H](O)[C@@H](n3cc(-c4ccc(F)cc4)nn3)CN2Cc2cccs2)cc1 | -67.1* | . | ? | 10µM* | ? | 10µM*
Cc1cnc(-n2ncc(C(=O)N(C)CC3CCCN(C)C3)c2C2CC2)nc1-c1cccs1 (stereo unspecified) | . | . | . | -19.8% | -15.8% | -11.6%
Cc1ccccc1OCC(O)CNC1CCC(NCC(O)COc2ccccc2C)CC1 (stereo unspecified) | -99.6* | 1.12µM* | ? | 3.16µM* | ? | 10µM*
O=C(CCCN1C(=O)/C(=C/c2cccs2)SC1=S)NNC(=O)c1cccnc1 | ? | . | . | . | 1.9% | .
Cc1ccc(C(=O)Nc2ccccc2N2CCCCC2)cc1 | -10.9 | -18.2%[46.1 µM] | -3.8%[46.1 µM] | -24.7% | -20.4% | 9.9%
Cc1ccc(N(C(=O)CNC(=O)c2ccco2)C(C(=O)NCC2CCCO2)c2ccccc2)cc1C (stereo unspecified) | -67.3* | -26.3%[46.1 µM] | . | -21.0% | -15.4% | -23.4%
Cc1ccc(NC(=O)C2CCCN(S(=O)(=O)c3cccc4cccnc34)C2)c(C)c1 (stereo unspecified) | -9.2 | -10.0%[46.1 µM] | ? | -6.6% | ? | -4.0%
COC(=O)C1=C(C)NC(=O)/C1=C\c1cc(C)n(-c2ccccc2)c1C | -6.5 | 7.94µM* | ? | ? | 14.9% | -4.3%
COc1cc2c3cc1Oc1cc(ccc1O)C[C@@H]1c4c(cc(OC)c(O)c4Oc4ccc(cc4)C[C@H]3N(C)CC2)CCN1C | -9.7 | 1.84µM* | ? | i | -26.2% | -17.4%
COc1ccc(/C=C2/C(=O)N(c3ccccc3)N=C2C)cc1 | . | 6.2%[46.1 µM] | -19.5%[46.1 µM] | -16.0% | 1.6% | 0.0%
Cc1nc(N/N=C/c2cccc(F)c2)cc(N2CCOCC2)n1 | 11.0 | 7.94µM* | -20.2% | ? | ? | -18.2%
CCN(CC)C(=O)CSC1=C(C#N)C(c2cccs2)C=C(C)N1 (stereo unspecified) | -16.5 | 7.94µM* | ? | . | 0.7% | -10.2%
O=C1CCCc2nc(N3CCN(C(c4ccccc4)c4ccccc4)CC3)ncc21 | 10.6 | ? | ? | . | 22.4µM* | .
COc1cc([N+](=O)[O-])cc(/C=N/NC(=O)C(C)Nc2cccc3ccccc23)c1O (stereo unspecified) | -61.4* | -28.8% | -7.8% | -13.7% | -24.0% | -21.7%
CCCN(Cc1cccs1)C(=O)Nc1cc(Cl)ccc1C | -20.1 | -3.9%[46.1 µM] | 0.9%[46.1 µM] | -3.7% | -14.3% | -5.5%
CC1CCN(S(=O)(=O)c2ccc3c(c2)N(CC(=O)N2CCN(c4ccccc4)CC2)C(=O)CO3)CC1 | -15.0 | ? | 21.3%[46.1 µM] | -5.5% | -17.2% | -2.4%
CCOC(=O)C1Nc2ccc(C(F)(F)F)cc2C2c3ccccc3CC12 (stereo unspecified) | 64.3 | . | . | ? | 28.2µM* | ?
CC1CCN(c2ccc(NC(=O)c3ccc(Br)o3)cc2)CC1 | 58.0 | ? | 10µM* | -22.1% | 38.6% | -25.1%
Cc1ccc(-n2cc(CN3CCC(O)(c4ccccn4)CC3)c(-c3ccc(F)cc3)n2)cc1 | ? | 3.98µM* | ? | ? | -28.6% | ?
O=C(C1COc2ccccc2O1)N1CCN(c2nc3ccc(F)cc3s2)CC1 (stereo unspecified) | ? | . | -16.3%[46.1 µM] | -9.5% | -24.2% | -12.5%
CCn1c(-c2ccccc2F)nc2cc(C(=O)NCC3CCOCC3)cc(NC(C)=O)c21 | . | . | . | -11.7% | -7.2% | -2.4%
CC1=NC=CC2C1=Nc1ccccc12 (stereo unspecified) | . | -0.6% | . | . | . | .
O=C(Nc1ccccc1C(=O)O)c1ccc(NC(=O)C2CC2)cc1 | 0.1 | 5.01µM* | ? | -11.3% | ? | 0.8%
O=c1c(F)cn([C@H]2CCCO2)c(=O)n1Cc1ccccc1Cl | . | 1.6% | . | . | . | .
